Assay results published in PubChem BioAssay (NCATS).
Inconclusive results are not listed. Calls of active or inactive are those of the source. Calls follow the shape of the dose curve; as a rule, active = well fitted curve in the direction sought with a large enough effect; inconclusive = small, poorly fitted or top-dose-only effect, or another doubt; inactive = no such curve, though single readings can be large; an effect the other way counts as inactive or inconclusive.

Tests used:
HaCat = experiment: Cytotoxic Profiling of Annotated Libraries Using Quantitative High-Throughput Screening (AID 1296008); conditions: Five cell lines viability, CellTiter-Glo ATP luminescence, 48-72 h; max response: stronger effect = lower value; also: nearly all actives have a fitted effect of over 60% in size
Summary of the method: (§1)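 Cytotoxicity was measured as CellTiter-Glo ATP luminescence, read after 10 min at room temperature. Compound treatment of the cells lasted 48 or 72 hr at 37 degrees Celsius in a qHTS format.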

KB-3-1 = experiment: as above; conditions: Five cell lines viability, CellTiter-Glo ATP luminescence, 48-72 h; max response: stronger effect = lower value
Summary of the method: as §1

NIH3T3 = experiment: as above; conditions: Five cell lines viability, CellTiter-Glo ATP luminescence, 48-72 h; max response: stronger effect = lower value
Summary of the method: as §1

C33A = experiment: Primary qHTS to identify gynecologic anti-cancer compounds using libraries of approved drugs and bioactive compounds (AID 1345084); conditions: Gynecologic cancer cell panel viability, ATPlite luminescence, 48 h; series mostly up to 57.5 µM; also: nearly all actives have a fitted effect of over 55% in size
Summary of the method: (§2)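 ATP-based viability (ATPlite), 1,000 cells/well, 16 h pre-incubation, 48 h compound at 37 C, 5% CO2, 15 min RT before read.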

CAOV3 = experiment: as above; conditions: Gynecologic cancer cell panel viability, ATPlite luminescence, 48 h; series mostly up to 57.5 µM
Summary of the method: as §2

CASKI = experiment: as above; conditions: Gynecologic cancer cell panel viability, ATPlite luminescence, 48 h; series mostly up to 57.5 µM
Summary of the method: as §2

Es-2 = experiment: as above; conditions: Gynecologic cancer cell panel viability, ATPlite luminescence, 48 h; series mostly up to 57.5 µM
Summary of the method: as §2

HeLa = experiment: as above; conditions: Gynecologic cancer cell panel viability, ATPlite luminescence, 48 h; series mostly up to 57.5 µM
Summary of the method: as §2

Hek293T = experiment: as above; conditions: Gynecologic cancer cell panel viability, ATPlite luminescence, 48 h, control line for the selectivity index; series mostly up to 57.5 µM
Summary of the method: as §2

JEG-3 = experiment: as above; conditions: Gynecologic cancer cell panel viability, ATPlite luminescence, 48 h; series mostly up to 57.5 µM
Summary of the method: as §2

OV90 = experiment: as above; conditions: Gynecologic cancer cell panel viability, ATPlite luminescence, 48 h; series mostly up to 57.5 µM
Summary of the method: as §2
% is scaled to controls: 0 for no effect and ±100 for the full control effect.

C=C1CCC2C(C)(C)C(O)CCC2(C)C1CCC(C)CCO (centres undefined)
inactive: max response (HaCat) -1.49% | max response (KB-3-1) -10.1% | max response (NIH3T3) -0.535% | Potency (C33A) | Potency (CAOV3) | Potency (CASKI) | Potency (Es-2) | Potency (HeLa) | Potency (Hek293T) | Potency (JEG-3) | Potency (OV90)

CCc1c(-c2ccccc2)c(-c2ccccc2)nn1-c1ccccc1-c1cccc(OCC(=O)O)c1
inactive: max response (HaCat) -10.2% | outcome (KB-3-1) | max response (NIH3T3) 0.468% | Potency (C33A) | Potency (CAOV3) | Potency (CASKI) | Potency (Es-2) | Potency (HeLa) | Potency (Hek293T) | Potency (JEG-3) | Potency (OV90)

CC12CCC(OC3OC(CO)C(O)C(OC4OC(CO)C(O)C(O)C4O)C3O)CC1CCC1C2CCC2(C)/C(=C3/COC(=O)C3)CCC12O (centres undefined)
inactive: max response (HaCat) -0.083% | max response (KB-3-1) -0.791% | max response (NIH3T3) 4.18% | Potency (C33A) | Potency (CAOV3) | Potency (CASKI) | Potency (Es-2) | Potency (HeLa) | Potency (Hek293T) | Potency (JEG-3) | Potency (OV90)

CCC(=O)O[C@H]1C(C)(C)[C@H]([C@@H](O)C(=O)OC)[C@]2(C)C(=O)[C@@]1(O)[C@H]1O[C@]13C1CC(=O)O[C@@H](c4ccoc4)[C@]1(C)CCC32 (some centres undefined)
inactive: max response (HaCat) -11.6% | max response (KB-3-1) -4.09% | max response (NIH3T3) -25.4% | Potency (C33A) | Potency (CAOV3) | Potency (CASKI) | Potency (Es-2) | Potency (HeLa) | Potency (Hek293T) | Potency (JEG-3) | Potency (OV90)

CCn1cc(NC(=S)Nc2cc(Cl)ccc2OC)c(C(N)=O)n1
inactive: max response (HaCat) -0.793% | outcome (KB-3-1) | max response (NIH3T3) -1.95% | Potency (C33A) | Potency (CAOV3) | Potency (CASKI) | Potency (Es-2) | Potency (HeLa) | Potency (Hek293T) | Potency (JEG-3) | Potency (OV90)

CC(C)(O[C@@H]1O[C@H](CO)[C@@H](O)[C@H](O)[C@H]1O)C(OC(=O)/C=C\c1ccc(O)cc1)C(=O)OCc1ccc(O[C@@H]2O[C@H](CO)[C@@H](O)[C@H](O)[C@H]2O)cc1 (some centres undefined)
inactive: max response (HaCat) -19.6% | outcome (KB-3-1) | max response (NIH3T3) -27.1% | Potency (C33A) | Potency (CAOV3) | Potency (CASKI) | Potency (Es-2) | Potency (HeLa) | Potency (Hek293T) | Potency (JEG-3) | Potency (OV90)

O=C(O)c1cc(I)ccc1NC(=O)[C@H](Cc1ccccc1)NCc1ccccc1
inactive: max response (HaCat) -2.36% | max response (KB-3-1) -0.475% | max response (NIH3T3) 1.92% | Potency (C33A) | Potency (CAOV3) | Potency (CASKI) | Potency (Es-2) | Potency (HeLa) | Potency (Hek293T) | Potency (JEG-3) | Potency (OV90)

CC(=O)OC[C@H]1O[C@H](O[C@]2(CO)O[C@H](CO)[C@@H](OC(=O)/C=C/c3ccccc3)[C@@H]2O)[C@H](O)[C@@H](O)[C@@H]1O
inactive: max response (HaCat) -2.48% | outcome (KB-3-1) | max response (NIH3T3) -0.33% | Potency (C33A) | Potency (CAOV3) | Potency (CASKI) | Potency (Es-2) | Potency (HeLa) | Potency (Hek293T) | Potency (JEG-3) | Potency (OV90)

CC1CCC2(CO)C(C(=O)O)=CCCC2C1(C)CCc1ccoc1 (centres undefined)
inactive: max response (HaCat) -11.9% | max response (KB-3-1) 3.67% | max response (NIH3T3) -11.3% | Potency (C33A) | Potency (CAOV3) | Potency (CASKI) | Potency (Es-2) | Potency (HeLa) | Potency (Hek293T) | Potency (JEG-3) | Potency (OV90)

CC1=C(C(=O)O)/C(=C\CO[C@@H]2O[C@H](CO)[C@@H](O)[C@H](O)[C@H]2O)C(OC(=O)/C=C/c2ccc(O)cc2)C1 (some centres undefined)
inactive: max response (HaCat) -26% | max response (KB-3-1) 8.61% | max response (NIH3T3) -19.1% | Potency (C33A) | Potency (CAOV3) | Potency (CASKI) | Potency (Es-2) | Potency (HeLa) | Potency (Hek293T) | Potency (JEG-3) | Potency (OV90)

C[C@@H]1O[C@@H](OC[C@H]2O[C@@H](Oc3cc(O)cc4c3C(=O)C(O)(Cc3ccc(O)cc3)O4)[C@H](O)[C@@H](O)[C@@H]2O)[C@H](O)[C@H](O)[C@H]1O (some centres undefined)
inactive: max response (HaCat) -8.78% | max response (KB-3-1) 8.25% | max response (NIH3T3) 2.04% | Potency (C33A) | Potency (CAOV3) | Potency (CASKI) | Potency (Es-2) | Potency (HeLa) | Potency (Hek293T) | Potency (JEG-3) | Potency (OV90)

CC(C)C(N)C(=O)OCCOCn1cnc2c(=O)[nH]c(N)nc21 (centres undefined)
inactive: max response (HaCat) -13.5% | max response (KB-3-1) -4.91% | max response (NIH3T3) 1.39% | Potency (C33A) | Potency (CAOV3) | Potency (CASKI) | Potency (Es-2) | Potency (HeLa) | Potency (Hek293T) | Potency (JEG-3) | Potency (OV90)

CC(C)=CCC/C(C)=C/CO[C@@H]1O[C@H](CO)[C@@H](OC(=O)/C=C/c2ccc(O)cc2)[C@H](O[C@@H]2O[C@@H](C)[C@H](O)[C@@H](O)[C@H]2O)[C@H]1O
inactive: max response (HaCat) -28.8% | outcome (KB-3-1) | max response (NIH3T3) -7.03% | Potency (C33A) | Potency (CAOV3) | Potency (CASKI) | Potency (Es-2) | Potency (HeLa) | Potency (Hek293T) | Potency (JEG-3) | Potency (OV90)

COc1cc(O)c([C@@H](CC(=O)N2CC(C)CC(C)C2)c2ccc3c(c2)OCO3)c(OC)c1 (some centres undefined)
inactive: max response (HaCat) -11.1% | max response (KB-3-1) -2.57% | max response (NIH3T3) -1.6% | Potency (C33A) | Potency (CAOV3) | Potency (CASKI) | Potency (Es-2) | Potency (HeLa) | Potency (Hek293T) | Potency (JEG-3) | Potency (OV90)
